This is a sample that favours compounds with a hit; in the whole collection about 7% have one here.
NR3A LBD binder – modulators (binders) of human NR3A ligand-binding domain | NR3A LBD differential scanning fluorimetry, Tm shift; 0% = protein alone, 100% = glycine-bound protein | Tm shift relative to glycine control, % at 25 µM | 340,000 compounds, 2.5% hits | AID 1259313;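 active = melting temperature shift of at least 10% of the positive control shift, at one fixed dose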
ADAM17 inh – inhibitors of human ADAM17; P78536; recombinant ADAM17, EDANS/DABCYL FRET peptide cleavage; inhibition, % at 6.95 µM; 370,000 compounds, 0.83% hits;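 active = inhibition above the mean of compounds lying between control limits plus 3 SD, set per campaign, cut at about 8.5% in these data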
ADAM10 inh – inhibitors of human ADAM10 | recombinant ADAM10, EDANS/DABCYL FRET peptide cleavage, 3 h | inhibition, % at 7 µM | 370,000 compounds, 0.62% hits | AID 720582 | O14672;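 active = inhibition above a per-campaign cutoff equal to the mean of compounds falling between control-based bounds plus 3 SD, cut at about 20% in these data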
rCAG binder – molecules binding r(CAG) RNA repeats; r(CAG) RNA repeat, TO-PRO-1 dye displacement fluorescence; 370,000 compounds, 1.3% hits; inhibition, % at 3 µM; AID 651821;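 active = inhibition above the plate cutoff, the mean of all test compounds on that plate plus 3 SD, cut at about 35% in these data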;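 note: higher means more dye released from RNA so lower well fluorescence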
AHR activator – human AHR activation; AHR-responsive luciferase reporter cells, luminescence; activation, % at 5 µM; 320,000 compounds, 2.5% hits; in the data active = activation above about 47%
Target sequence (P35869 whole entry, looked up): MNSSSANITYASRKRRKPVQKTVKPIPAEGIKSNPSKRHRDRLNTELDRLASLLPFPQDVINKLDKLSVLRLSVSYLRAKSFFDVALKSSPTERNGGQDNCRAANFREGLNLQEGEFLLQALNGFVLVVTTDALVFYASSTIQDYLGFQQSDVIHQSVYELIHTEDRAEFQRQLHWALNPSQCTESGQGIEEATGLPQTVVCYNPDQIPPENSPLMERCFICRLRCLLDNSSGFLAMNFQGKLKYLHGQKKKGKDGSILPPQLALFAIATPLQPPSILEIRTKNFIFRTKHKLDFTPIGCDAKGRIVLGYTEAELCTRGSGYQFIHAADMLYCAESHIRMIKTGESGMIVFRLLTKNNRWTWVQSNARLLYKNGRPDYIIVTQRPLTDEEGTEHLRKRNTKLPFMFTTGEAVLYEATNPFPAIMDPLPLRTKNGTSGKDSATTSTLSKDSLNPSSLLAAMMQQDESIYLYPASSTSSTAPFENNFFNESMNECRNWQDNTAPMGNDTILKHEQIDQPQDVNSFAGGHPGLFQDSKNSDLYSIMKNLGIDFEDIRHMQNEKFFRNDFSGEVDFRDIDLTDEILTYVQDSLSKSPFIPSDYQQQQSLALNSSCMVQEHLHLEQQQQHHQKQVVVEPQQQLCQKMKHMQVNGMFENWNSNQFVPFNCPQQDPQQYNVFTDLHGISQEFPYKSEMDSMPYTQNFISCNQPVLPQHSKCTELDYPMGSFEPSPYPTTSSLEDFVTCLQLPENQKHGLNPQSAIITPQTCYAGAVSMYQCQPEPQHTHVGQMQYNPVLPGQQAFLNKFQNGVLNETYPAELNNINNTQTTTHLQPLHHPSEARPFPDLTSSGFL
KLK7 zymogen act – activators of human kallikrein-7 zymogen. 370,000 compounds, 0.9% hits. purified proKLK7, EDANS-DABCYL substrate fluorescence; 100% is mature enzyme control, 0% vehicle. AID 652039. activation, % at 7 µM;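 active = activation above the mean of all tested compounds plus 3 SD, computed per campaign excluding outliers beyond control limits, cut at about 13% in these data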
rCAG bind conf – r(CAG) RNA repeat binding, confirmation. shares compounds with rCAG binder. TO-PRO-1 dye displacement fluorescence. inhibition, % at 3 µM. 4,300 compounds, 70% hits. AID 652065;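 active = inhibition above a per-plate cutoff, the mean inhibition of sample wells plus 3 SD, cut at about 35% in these data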;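 note: loss of TO-PRO-1 fluorescence as compound displaces dye from 1x1 AA loop RNA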
dCAG dye counter – counter-screen for rCAG RNA binders: DNA CAG dye complex inhibitors; shares compounds with rCAG binder; d(CAG) DNA oligo TO-PRO-1 dye displacement, fluorescence; inhibition, % at 3 µM; 4,300 compounds, 94% hits;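 active = inhibition above its plate's cutoff, the mean test-well inhibition plus 3 SD, cut at about 4.8% in these data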;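 note: hits displace the dye from DNA and so lower well fluorescence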
DNA CAG DR – counter-screen for rCAG binders: inhibitors of DNA CAG TO-PRO-1 complex. shares compounds with rCAG binder. DNA CAG/GTC duplex TO-PRO-1 dye displacement fluorescence. IC50, µM. 250 compounds, 20% hits. AID 686960; in the data active = IC50 below about 10 µM
Large screens that a line does not name were inactive (follow-up assays come after a bar, where shown).

COc1ccc(CN(CC2CCC(C(=O)O)CC2)C(=S)Nc2ccc(C)c(Cl)c2)cc1 (stereo not given)	rCAG binder 35 | rCAG bind conf inactive | dCAG dye counter 5.8
O=C(N[C@H](C(=O)N1CCC[C@H]1C(=O)NC1CCCC1)C1CCCCC1)c1ccc(Cl)c(Cl)c1	none (no result: NR3A LBD binder, AHR activator)
Cc1ccc(S(=O)(=O)N2[C@@H](c3ccccc3)C(C(=O)O)=CC[C@H]2c2ccc(C(C)C)cc2)cc1	rCAG binder 81 | rCAG bind conf 78 | dCAG dye counter 41
COc1ccc(-c2cc(NC(=O)Cc3c[nH]c4ccccc34)ccc2Nc2cccnc2)cc1F	none (no result: NR3A LBD binder, AHR activator)
Brc1ccc(-c2nn3c(-c4ccco4)nnc3s2)o1	none
Cc1ccc([C@H]2C(C(=O)O)=CC[C@@H](c3ccc(C(C)C)cc3)N2S(=O)(=O)c2ccc(C)cc2)cc1	rCAG binder 88 | rCAG bind conf 81 | dCAG dye counter 48
Cc1c(NC(=O)Nc2ccc(C#N)cc2)c(=O)n(-c2ccccc2)n1C	none
O=C(NC1CCCCN(Cc2cccc(Cl)c2)C1=O)c1cccc2nsnc12 (stereo not given)	none (no result: NR3A LBD binder, AHR activator)
O=C(O)CCCN1C(=O)/C(=C/C=C/c2ccco2)SC1=S	rCAG binder 60 | rCAG bind conf 51 | dCAG dye counter 19
Cc1ccc(C)c(NC(=O)CSc2nc(C)cc(=O)[nH]2)c1	none (no result: NR3A LBD binder, AHR activator)
O=C(NN=C1CCCC1)c1cc(Br)ccc1O	none
N#C/C(=C\c1ccc([N+](=O)[O-])o1)C(=O)Nc1ccc(F)cc1	rCAG binder 51.6 | rCAG bind conf inactive | dCAG dye counter 14.0
O=C(O)c1cc([N+](=O)[O-])cc([N+](=O)[O-])c1N1CCN(c2cccc(C(F)(F)F)c2)CC1	rCAG binder 40.6 (no result: AHR activator) | rCAG bind conf inactive | dCAG dye counter 5.7
COc1cccc(CN2CCC2(C)C(=O)Nc2cccc(Oc3ccccc3)c2)c1F (stereo not given)	none (no result: NR3A LBD binder, AHR activator)
O=C(O)C1=CCC(c2ccc(Cl)c(Cl)c2)N(S(=O)(=O)c2ccc(F)cc2)C1c1cccc(F)c1 (stereo not given)	rCAG binder 72 (no result: NR3A LBD binder, AHR activator) | rCAG bind conf 68 | dCAG dye counter 26
Cc1ccc(NC(=O)C2CC3CCC2C3)c(C)c1 (stereo not given)	none (no result: NR3A LBD binder, rCAG binder, AHR activator, KLK7 zymogen act)
Cn1c(SCC(=O)Nc2cccc3ccccc23)nc(O)cc1=O	rCAG binder 40.8 | rCAG bind conf inactive | dCAG dye counter inactive
COc1ccc(C(=O)O)cc1NC(=S)NC(=O)c1ccc(-c2ccc(Cl)cc2)o1	rCAG binder 40 (no result: AHR activator) | rCAG bind conf 72 | dCAG dye counter 32 | DNA CAG DR 7.7
Cc1cccc(S(=O)(=O)Nc2nc3ccccc3nc2NCC2CCCO2)c1 (stereo not given)	none
O=C(CSc1nnc(-c2ccccn2)n1-c1ccccc1)Nc1cccc2ccccc12	none (no result: NR3A LBD binder, AHR activator)
O=[N+]([O-])c1cc(S(=O)(=O)O)cc([N+](=O)[O-])c1NN(c1ccccc1)c1ccccc1	rCAG binder 48.4 | rCAG bind conf 35.6 | dCAG dye counter 10.8
N#Cc1c(Cl)nsc1NN	rCAG binder 92.2 | rCAG bind conf inactive | dCAG dye counter 4.8
CC(C)c1ccc(O)c(N)c1	none
CCN(CC)C(=O)C1CCCN(Cc2ccc3ccccc3c2)C1 (stereo not given)	none
CCOC(=O)c1sc(NC(=O)CSc2n[nH]c(-c3ccccc3)n2)c(C#N)c1C	NR3A LBD binder 27, rCAG binder 60 | rCAG bind conf 56 | dCAG dye counter 19
CN1CCCCC(NC(=O)c2cccc(F)c2)C1=O (stereo not given)	none (no result: NR3A LBD binder, AHR activator)
Nc1ncc(Br)cc1S(=O)(=O)Nc1cc(C(F)(F)F)cc(C(F)(F)F)c1	rCAG binder 80.8 | rCAG bind conf 65.0 | dCAG dye counter 27.0 | DNA CAG DR inactive
CC12CCC(C/C1=N\N=C1\NC(=O)/C(=C\c3cccc(Br)c3)S1)C2(C)C (stereo not given)	rCAG binder 49.7 | rCAG bind conf 59.8 | dCAG dye counter 27.7
CC(C)(C)OC(=O)NCc1cc2c(cc1/C=C/S(=O)(=O)NCc1ccc(F)cc1)OCO2	none (no result: NR3A LBD binder, AHR activator)
Cc1cc(NS(=O)(=O)c2ccc(NC(=O)CCCOc3cccc(C)c3C)cc2)no1	rCAG binder 63 | rCAG bind conf 62 | dCAG dye counter 17
[O-][n+]1ccccc1/C=C/c1ccccc1	none
CCN(CCCNc1cc2c(c(N)c1S(=O)(=O)O)C(=O)c1ccccc1C2=O)c1ccccc1	rCAG binder 73 (no result: NR3A LBD binder, AHR activator) | rCAG bind conf 81 | dCAG dye counter 54
Cc1nc(NC(=O)c2ccccc2O)sc1C	none
CSc1nc(SCCO)c2sc3nc(-c4ccco4)c4c(c3c2n1)CC(C)(C)OC4	rCAG binder 39.1 (no result: AHR activator) | rCAG bind conf 38.6 | dCAG dye counter 19.8
O=c1[nH]c2ccccc2nc1-c1c[nH]c2ccccc12	NR3A LBD binder 39.0, rCAG binder 42.8 | rCAG bind conf inactive | dCAG dye counter 14.2
COc1ccc(C(C(=O)Nc2c(C)cccc2C)n2c(=O)c(-c3ccco3)nc3ccccc32)cc1 (stereo not given)	rCAG binder 38 (no result: NR3A LBD binder, AHR activator) | rCAG bind conf inactive | dCAG dye counter 10
COc1ccc(N2CCN(CCCNC(=O)CCc3cccc(Cl)c3)CC2)cc1	none (no result: NR3A LBD binder, AHR activator)
C#CCCCN([C@H](C(=O)OC)C(C)C)S(=O)(=O)c1ccc(F)cc1Br	none (no result: NR3A LBD binder, AHR activator)
Cc1ccc(S(=O)(=O)Oc2cccc(/C=N/Nc3ccc(C(=O)O)cc3)c2)cc1	rCAG binder 74.4 | rCAG bind conf 57.7 | dCAG dye counter 17.3
COc1ccc(-c2cc3c(=O)n(CC(=O)N4CCCCC4)ncn3n2)cc1	none
O=C(CSc1nc2ccccc2s1)Nc1cc(S(=O)(=O)N2CCOCC2)ccc1O	rCAG binder 49 | rCAG bind conf 40 | dCAG dye counter 16
CCc1cccc(OCC(=O)Nc2ccc(C(=O)O)cc2NC(=O)COc2cccc(CC)c2)c1	rCAG binder 78 | rCAG bind conf 72 | dCAG dye counter 36

Screening results (PubChem)
